In PubChem BioAssay (NCATS):
Several values for one entry are separate records, joined by “and”; a condition that tells them apart may be missing. Identical values can stand only once. Results filed as inconclusive are left out. Activity calls are given as the source filed them. Calls come from the whole dose curve; as a rule, active = well fitted curve in the direction sought with a large enough effect; inconclusive = small, poorly fitted or top-dose-only effect, or another doubt; inactive = no such curve, though single readings can be large; an effect the other way counts as inactive or inconclusive.

Legend:
[1] = Viability qHTS for spleen associated tyrosine kinase inhibitor (SYKi) drug resistant MV4-11 cells (AID 1963824); note: nearly all actives have a fitted effect of over 35% in size
In short: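 SYK-inhibitor-resistant MV4-11 AML cells were seeded at 500 per well onto compound and cultured 72 hours (37 °C, 5% CO2). CellTiter-Glo was then added, and after 10 min at room temperature, luminescence gave viability.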

[2] = Quantitative highthroughput screen to assess conditional lethalithy of NOMO1 cells grown in RPMI1640 with dialyzed fetal bovine serum (RPMI+ds) (AID 1963877); note: nearly all actives have a fitted effect of over 30% in size;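 for Viability: series mostly up to about 46 µM; 100% = DMSO control wells and 0% = empty wells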
In short: (§1)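 Each medium arm—HPLM with 10% dialyzed FBS, or RPMI1640 with 5 mM glucose and 10% untreated or dialyzed FBS—was screened against an 11-point, 3-fold compound titration for 48 h at 37 °C, with CellTiter-Glo luminescence as endpoint.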

[3] = Quantitative highthroughput screen to assess conditional lethalithy of P12 Ichikawa cells grown in Human Plasma-Like Medium with dialyzed fetal bovine serum (HPLM+ds) (AID 1963879); settings: Potency: viability; note: nearly all actives have a fitted effect of over 35% in size; for Viability: series mostly up to about 46 µM
In short: as §1

[4] = Quantitative highthroughput screen to assess conditional lethalithy of P12 Ichikawa cells grown in RPMI1640 with dialyzed fetal bovine serum (RPMI+ds) (AID 1963880); settings: Potency: P12-Ichikawa viability; note: nearly all actives have a fitted effect of over 35% in size;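 for Viability: 100% = DMSO wells and 0% = empty wells on each plate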
In short: as §1

[5] = Quantitative highthroughput screen to assess conditional lethalithy of P12 Ichikawa cells grown in RPMI1640 with untreated serum (RPMI+s) (AID 1963881); settings: Potency: viability; note: nearly all actives have a fitted effect of over 35% in size;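 for Viability: series mostly up to about 46 µM; 100% = DMSO wells and 0% = empty wells without cells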
In short: as §1

[6] = Quantitative highthroughput screen to assess conditional lethalithy of SEM cells grown in Human Plasma-Like Medium with dialyzed fetal bovine serum (HPLM+ds) (AID 1963882); note: nearly all actives have a fitted effect of over 35% in size; for Viability: series mostly up to about 46 µM
In short: as §1

[7] = Quantitative highthroughput screen to assess conditional lethalithy of SEM cells grown in RPMI1640 with unreated serum (RPMI+s) (AID 1963883); note: nearly all actives have a fitted effect of over 35% in size;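 for Viability: 100% = DMSO wells and 0% = empty wells without cells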
In short: as §1

[8] = Cellular viability qHTS for adrenocortical cancer (ACC) cell line SW-13 (AID 1963989); settings: SW-13 ACC cells viability, CellTiter-Glo, 48 h; activity (max response): hits give low values; note: nearly all actives have a fitted effect of over 65% in size;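 for activity (max response): cells grown in serum-free medium with ITS supplement; % is set by controls: 0 for no effect and ±100 for the full control effect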
In short: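 IC50 and maximal-response values come from four-parameter logistic fits of titration data. SW-13 cells in serum-free medium received compounds (up to 46 uM final) for 48 h before CellTiter-Glo luminescence.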

[9] = Cellular viability qHTS for adrenocortical cancer (ACC) cell line NCI-H295R (AID 1963990); note: nearly all actives have a fitted effect of over 60% in size
In short: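 Adrenocortical carcinoma cells, suspended at 300 000 cells/mL in serum-free DMEM plus ITS, rested overnight before pin transfer of compound. After two days' incubation, ATP-dependent luminescence was recorded and curve-fitted.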

[10] = Quantitative highthroughput screen to assess conditional lethalithy of NOMO1 cells grown in Human Plasma-Like Medium with dialyzed fetal bovine serum (HPLM+ds) (AID 1963878); note: nearly all actives have a fitted effect of over 35% in size;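 for Viability: 100% = DMSO wells and 0% = empty wells on each plate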
In short: as §1

[11] = Quantitative highthroughput screen to assess conditional lethalithy of SEM cells grown in RPMI1640 with dialyzed fetal bovine serum (RPMI+ds) (AID 1963884); note: nearly all actives have a fitted effect of over 35% in size;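 for Viability: series mostly up to about 46 µM; 100% = DMSO control wells and 0% = empty wells without cells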
In short: as §1
Potency is the fitted concentration of half-maximal effect.

O=C(CCc1ccc(O)cc1)c1c(O)cc(O)cc1O
inactive: Potency [1] | Potency [2] | Potency [3] | Potency [4] | Potency [5] | Potency [6] | Potency [7] | activity (max response) [8] -4.39% | Potency [9]

COc1cccc(-c2cc(=O)c3ccccc3o2)c1N
active: Potency [1] 18.4 µM
inactive: Potency [2] | Potency [10] | Potency [3] | Potency [4] | Potency [5] | Potency [11] | activity (max response) [8] 0.813%

O=C(Nc1nnc(-c2ccco2)o1)c1cc(-c2ccccc2)nc2ccccc12
active: Potency [1] 13.2 µM | Potency [10] 5900 nM | Potency [3] 4690 nM | Potency [5] 26400 nM | Potency [11] 20900 nM | Potency [8] 20 µM | Potency [9] 10 µM

Cc1ccnc2c1NC(=O)c1cccnc1N2C1CC1
inactive: Potency [1] | Potency [3] | Potency [4] | Potency [5] | Potency [6] | Potency [7] | Potency [11] | Potency [9]

Cc1ccnc(NS(=O)(=O)c2ccc(NC(=O)Nc3ccc(S(=O)(=O)Nc4nccc(C)n4)cc3)cc2)n1
inactive: Potency [1] | activity (max response) [8] -24.6% | Potency [9]
active: Potency [2] 469 nM | Potency [10] 118 nM | Potency [3] 264 nM | Potency [4] 332 nM | Potency [5] 469 nM | Potency [7] 83.3 nM | Potency [11] 105 nM

CCOC(=O)[C@H](CCc1ccccc1)N[C@H]1CCc2ccccc2N(CC(=O)O)C1=O
inactive: activity (max response) [8] -3.37% | Potency [9]
active: Potency [1] 16.6 µM | Potency [10] 16600 nM

O=C(O)c1ccc(Nc2ncc3c(n2)-c2ccc(Cl)cc2C(c2c(F)cccc2F)=NC3)cc1
active: Potency [1] 0.206 µM | Potency [2] 662 nM | Potency [10] 590 nM | Potency [3] 1180 nM | Potency [5] 935 nM
inactive: activity (max response) [8] -30%

Clc1ccc(C(Cn2ccnc2)OCc2ccc(Sc3ccccc3)cc2)c(Cl)c1 (centres undefined)
active: Potency [1] 6.61 µM | Potency [8] 31.6 µM
inactive: Potency [10] | Potency [6] | Potency [11]

O=C1CCCC2=C1C(c1[nH]ncc1Cl)N=C(Nc1nc3ccccc3o1)N2 (centres undefined)
active: Potency [1] 14.6 µM and 13.2 µM | Potency [10] 18700 nM
inactive: Potency [2] | activity (max response) [8] -9.4% | Potency [9]

CN1N=C(N)c2cn([C@@H]3O[C@H](COP(=O)(O)O)[C@@H](O)[C@@H]3O)c3ncnc1c23
active: Potency [1] 0.0742 µM | Potency [10] 5260 nM | Potency [6] 29.6 nM | Potency [7] 29.6 nM | Potency [11] 7.4 nM

O=C(Nc1cccc2c(=O)cc(-c3nn[nH]n3)oc12)c1ccc(OCCCCc2ccccc2)cc1
inactive: Potency [1] | activity (max response) [8] 13.6%
active: Potency [10] 23500 nM | Potency [5] 18700 nM | Potency [7] 9350 nM

Cc1ccccc1C(C(=O)NC1CCCCC1)N(C(=O)Cn1ccnc1C)c1cccc(F)c1 (centres undefined)
inactive: Potency [2] | Potency [10] | Potency [3] | Potency [4] | Potency [5] | Potency [6] | Potency [7] | Potency [11] | activity (max response) [8] -14.8% | Potency [9]
active: Potency [1] 9.34 µM

CCc1c2c(nc3ccc(O)cc13)-c1cc3c(c(=O)n1C2)COC(=O)[C@]3(O)CC
active: Potency [1] 0.0083 µM | Potency [3] 5.3 nM | Potency [4] 4.2 nM | Potency [5] 5.3 nM | Potency [6] 14.8 nM | Potency [7] 8.3 nM | Potency [11] 10.5 nM | Potency [8] 0.224 µM | Potency [9] 1.26 µM

CN(C)[C@@H](CCOc1cccc2ccccc12)c1ccccc1
inactive: Potency [3] | Potency [5] | Potency [11]
active: Potency [1] 23.7 µM

CC(=O)c1c(C)c2cnc(Nc3ccc(N4CCNCC4)cn3)nc2n(C2CCCC2)c1=O
active: Potency [1] 184 nM and 5.25 µM | Potency [7] 4690 nM | Potency [11] 5260 nM | Potency [9] 25.1 µM

O=C(NOCC1CC1)c1ccc(F)c(F)c1Nc1ccc(I)cc1Cl
active: Potency [1] 3.35 µM and 2.91 µM and 2.35 µM | Potency [5] 2640 nM | Potency [6] 7430 nM | Potency [8] 10.3 µM and 4.47 µM | Potency [9] 3.26 µM and 6.31 µM

O=C(O)[C@@H]1[C@H]2C[C@H]3c4[nH]c5ccccc5c4CCN3C[C@@H]2CC[C@@H]1O
active: Potency [1] 5.96 µM
inactive: activity (max response) [8] 3.73%

CN1CCN(CCCNc2ncc(Cl)c(-c3cc4c(C(=O)NC5CC5)cccc4s3)n2)CC1
active: Potency [1] 18.6 µM
inactive: activity (max response) [8] 0.565%

C[N+](C)([O-])CCNc1ccc(NCC[N+](C)(C)[O-])c2c1C(=O)c1c(O)ccc(O)c1C2=O
active: Potency [1] 0.934 µM | Potency [3] 1660 nM | Potency [5] 743 nM | Potency [6] 1180 nM | Potency [7] 296 nM | Potency [11] 743 nM
inactive: Potency [9]

CS(=O)(=O)N(Cc1ccco1)CC(O)Cn1c2ccccc2c2ccccc21 (centres undefined)
inactive: Potency [9]
active: Potency [1] 16.4 µM and 16.6 µM | Potency [6] 18700 nM | Potency [7] 14800 nM

Cn1cncc1[C@@](N)(c1ccc(Cl)cc1)c1ccc2c(c1)c(-c1cccc(Cl)c1)cc(=O)n2C
inactive: activity (max response) [8] -19.2% | Potency [9]
active: Potency [1] 2.35 µM | Potency [11] 3720 nM

CO[C@@H]1[C@H](N(C)C(=O)c2ccccc2)C[C@H]2O[C@]1(C)n1c3ccccc3c3c4c(c5c6ccccc6n2c5c31)C(=O)NC4
active: Potency [1] 51.7 nM and 59 nM | Potency [3] 2640 nM | Potency [6] 662 nM | Potency [7] 743 nM | Potency [11] 743 nM
